Measurements taken from the supplement of paper PMC11732987, “Enantioselective OTUD7B fragment discovery through chemoproteomics screening and high-throughput optimisation” (Communications Chemistry, 2025).

Legend:
Experiment in all cases: log2 ratio of Biotin-Ahx-Ub-VS probe labelling (fragment/DMSO); higher = less target engagement (more negative = stronger competition), active = hit call of the paper (q ≤ 0.05, log2 ratio ≤ -1)
Settings in all cases: compound concentration: 200 uM; treatment time: 3 h
USP42 = molecular target: T1, USP42 (UniProt Q9H9J4)
T1 sequence (whole entry): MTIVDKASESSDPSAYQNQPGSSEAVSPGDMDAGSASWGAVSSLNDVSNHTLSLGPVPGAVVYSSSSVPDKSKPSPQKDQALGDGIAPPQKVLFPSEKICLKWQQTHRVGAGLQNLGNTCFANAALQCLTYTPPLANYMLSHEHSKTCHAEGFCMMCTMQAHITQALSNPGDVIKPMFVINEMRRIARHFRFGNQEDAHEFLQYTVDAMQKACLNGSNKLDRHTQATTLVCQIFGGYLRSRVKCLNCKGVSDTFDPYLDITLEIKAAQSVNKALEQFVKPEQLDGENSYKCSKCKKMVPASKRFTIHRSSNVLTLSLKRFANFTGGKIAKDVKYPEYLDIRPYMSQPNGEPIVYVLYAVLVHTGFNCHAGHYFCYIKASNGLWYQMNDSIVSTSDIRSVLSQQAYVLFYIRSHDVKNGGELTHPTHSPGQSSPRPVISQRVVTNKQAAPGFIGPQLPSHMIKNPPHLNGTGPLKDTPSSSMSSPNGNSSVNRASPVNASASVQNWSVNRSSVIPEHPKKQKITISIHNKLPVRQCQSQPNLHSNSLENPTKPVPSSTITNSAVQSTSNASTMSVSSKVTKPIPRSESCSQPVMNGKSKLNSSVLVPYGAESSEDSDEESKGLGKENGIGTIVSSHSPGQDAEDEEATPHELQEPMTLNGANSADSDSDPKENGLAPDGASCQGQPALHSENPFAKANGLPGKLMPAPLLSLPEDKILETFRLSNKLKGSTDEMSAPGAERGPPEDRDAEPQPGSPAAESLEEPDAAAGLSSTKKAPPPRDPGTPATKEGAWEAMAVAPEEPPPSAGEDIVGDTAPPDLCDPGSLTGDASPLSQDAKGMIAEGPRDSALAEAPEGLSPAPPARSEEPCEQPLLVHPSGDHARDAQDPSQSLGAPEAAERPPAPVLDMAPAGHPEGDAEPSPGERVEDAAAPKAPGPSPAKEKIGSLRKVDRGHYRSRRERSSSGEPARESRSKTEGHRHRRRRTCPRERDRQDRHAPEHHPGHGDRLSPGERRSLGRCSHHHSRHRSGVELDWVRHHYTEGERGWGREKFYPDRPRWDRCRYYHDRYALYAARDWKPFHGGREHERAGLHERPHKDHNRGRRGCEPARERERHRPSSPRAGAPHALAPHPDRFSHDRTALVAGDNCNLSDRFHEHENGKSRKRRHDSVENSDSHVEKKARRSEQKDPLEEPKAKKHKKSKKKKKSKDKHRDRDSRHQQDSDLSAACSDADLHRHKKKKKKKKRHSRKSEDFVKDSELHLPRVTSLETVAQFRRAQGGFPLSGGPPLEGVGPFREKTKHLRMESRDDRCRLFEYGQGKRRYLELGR
Procedure, shortened: (§1)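 HEK293T lysate, 495 µg per sample in Tris/CHAPS/IGEPAL buffer with protease inhibitors, was treated in triplicate with fragment at 200 µM or vehicle for 3 h and then with Biotin-Ahx-Ub-VS at 0.5 µM final for 1 h. Labelled DUBs were NeutrAvidin-enriched, digested with LysC and trypsin, and run by diaPASEF LC-MS/MS. Spectronaut label-free quantities were global-median-normalised, and values are average log2 fragment/vehicle ratios by unpaired t-test on proteins with ≥2 unique peptides.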

USP46 = USP46 (UniProt P62068)
Sequence of USP46 (P62068 whole entry): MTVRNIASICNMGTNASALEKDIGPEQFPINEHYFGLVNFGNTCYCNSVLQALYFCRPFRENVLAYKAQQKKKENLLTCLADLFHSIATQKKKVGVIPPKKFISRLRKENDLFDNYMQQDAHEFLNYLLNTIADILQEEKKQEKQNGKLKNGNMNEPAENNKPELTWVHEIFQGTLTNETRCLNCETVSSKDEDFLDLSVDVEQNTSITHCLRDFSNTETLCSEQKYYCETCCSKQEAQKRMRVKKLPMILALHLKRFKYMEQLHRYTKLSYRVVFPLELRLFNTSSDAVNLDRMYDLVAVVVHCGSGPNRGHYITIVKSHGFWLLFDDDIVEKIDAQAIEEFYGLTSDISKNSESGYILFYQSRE
Procedure, shortened: as §1

USP47 = molecular target: T2, USP47 (UniProt Q96K76)
T2 sequence (whole entry): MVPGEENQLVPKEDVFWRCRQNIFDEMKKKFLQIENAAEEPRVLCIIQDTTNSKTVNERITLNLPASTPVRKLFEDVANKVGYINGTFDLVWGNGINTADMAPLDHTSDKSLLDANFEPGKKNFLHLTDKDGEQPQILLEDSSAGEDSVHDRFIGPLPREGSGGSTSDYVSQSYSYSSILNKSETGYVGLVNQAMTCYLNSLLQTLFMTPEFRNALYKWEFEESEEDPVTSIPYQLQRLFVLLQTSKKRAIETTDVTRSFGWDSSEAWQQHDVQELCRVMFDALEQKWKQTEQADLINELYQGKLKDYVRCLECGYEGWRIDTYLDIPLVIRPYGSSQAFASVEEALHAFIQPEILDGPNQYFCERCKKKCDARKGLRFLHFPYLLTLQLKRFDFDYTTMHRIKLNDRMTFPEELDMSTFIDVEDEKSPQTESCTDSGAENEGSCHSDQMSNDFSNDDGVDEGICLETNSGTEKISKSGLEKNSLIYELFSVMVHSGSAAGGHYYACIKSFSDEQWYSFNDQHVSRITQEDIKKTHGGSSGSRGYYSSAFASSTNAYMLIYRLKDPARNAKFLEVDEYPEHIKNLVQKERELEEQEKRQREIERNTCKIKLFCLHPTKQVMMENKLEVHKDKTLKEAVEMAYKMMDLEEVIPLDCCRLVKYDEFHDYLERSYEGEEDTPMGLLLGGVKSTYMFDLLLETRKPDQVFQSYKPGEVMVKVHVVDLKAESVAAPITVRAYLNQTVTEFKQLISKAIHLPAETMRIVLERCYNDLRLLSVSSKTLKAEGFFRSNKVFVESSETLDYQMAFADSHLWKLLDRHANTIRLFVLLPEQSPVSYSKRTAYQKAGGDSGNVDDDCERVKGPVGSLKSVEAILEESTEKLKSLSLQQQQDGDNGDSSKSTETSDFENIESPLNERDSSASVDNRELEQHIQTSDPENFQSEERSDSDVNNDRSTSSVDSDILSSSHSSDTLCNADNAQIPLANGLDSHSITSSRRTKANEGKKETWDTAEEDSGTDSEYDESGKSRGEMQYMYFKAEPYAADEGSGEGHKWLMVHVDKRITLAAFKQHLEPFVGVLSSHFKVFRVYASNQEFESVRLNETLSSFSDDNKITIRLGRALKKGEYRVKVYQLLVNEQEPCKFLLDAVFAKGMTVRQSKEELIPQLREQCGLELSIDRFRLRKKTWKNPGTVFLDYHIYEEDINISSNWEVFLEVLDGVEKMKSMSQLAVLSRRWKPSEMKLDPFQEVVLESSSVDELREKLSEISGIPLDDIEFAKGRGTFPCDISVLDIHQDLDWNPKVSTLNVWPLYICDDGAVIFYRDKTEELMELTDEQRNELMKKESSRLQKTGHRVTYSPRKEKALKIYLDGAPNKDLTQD
Procedure, shortened: as §1

USP48 = molecular target: T3, USP48 (UniProt Q86UV5)
T3 sequence (whole entry): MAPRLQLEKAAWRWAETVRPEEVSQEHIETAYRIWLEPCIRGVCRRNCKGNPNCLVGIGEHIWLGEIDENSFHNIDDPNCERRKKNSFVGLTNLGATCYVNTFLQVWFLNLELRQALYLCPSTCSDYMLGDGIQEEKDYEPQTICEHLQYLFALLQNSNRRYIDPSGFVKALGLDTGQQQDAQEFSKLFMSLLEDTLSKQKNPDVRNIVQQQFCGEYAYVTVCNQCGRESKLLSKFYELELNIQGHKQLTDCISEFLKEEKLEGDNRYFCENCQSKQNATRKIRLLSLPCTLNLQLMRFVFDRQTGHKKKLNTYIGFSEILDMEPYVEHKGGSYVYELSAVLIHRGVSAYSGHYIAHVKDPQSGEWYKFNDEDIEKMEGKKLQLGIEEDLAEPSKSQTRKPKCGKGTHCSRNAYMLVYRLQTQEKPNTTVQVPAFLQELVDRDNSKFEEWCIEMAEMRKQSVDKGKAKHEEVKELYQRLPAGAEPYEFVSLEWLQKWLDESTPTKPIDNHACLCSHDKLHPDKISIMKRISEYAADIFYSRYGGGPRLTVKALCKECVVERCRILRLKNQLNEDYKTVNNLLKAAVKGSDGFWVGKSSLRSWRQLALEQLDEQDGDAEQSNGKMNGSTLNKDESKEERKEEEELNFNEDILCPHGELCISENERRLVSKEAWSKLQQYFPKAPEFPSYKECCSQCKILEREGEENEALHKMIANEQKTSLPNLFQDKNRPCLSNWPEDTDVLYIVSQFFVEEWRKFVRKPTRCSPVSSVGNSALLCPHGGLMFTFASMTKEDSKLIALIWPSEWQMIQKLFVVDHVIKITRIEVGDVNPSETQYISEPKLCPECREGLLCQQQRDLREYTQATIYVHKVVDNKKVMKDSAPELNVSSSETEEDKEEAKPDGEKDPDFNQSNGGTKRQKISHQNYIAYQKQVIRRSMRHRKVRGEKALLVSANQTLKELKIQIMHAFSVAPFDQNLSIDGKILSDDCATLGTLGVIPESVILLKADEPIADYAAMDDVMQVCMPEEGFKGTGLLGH
Procedure, shortened: as §1

USP5 = molecular target: T4, USP5 (UniProt P45974)
T4 sequence (whole entry): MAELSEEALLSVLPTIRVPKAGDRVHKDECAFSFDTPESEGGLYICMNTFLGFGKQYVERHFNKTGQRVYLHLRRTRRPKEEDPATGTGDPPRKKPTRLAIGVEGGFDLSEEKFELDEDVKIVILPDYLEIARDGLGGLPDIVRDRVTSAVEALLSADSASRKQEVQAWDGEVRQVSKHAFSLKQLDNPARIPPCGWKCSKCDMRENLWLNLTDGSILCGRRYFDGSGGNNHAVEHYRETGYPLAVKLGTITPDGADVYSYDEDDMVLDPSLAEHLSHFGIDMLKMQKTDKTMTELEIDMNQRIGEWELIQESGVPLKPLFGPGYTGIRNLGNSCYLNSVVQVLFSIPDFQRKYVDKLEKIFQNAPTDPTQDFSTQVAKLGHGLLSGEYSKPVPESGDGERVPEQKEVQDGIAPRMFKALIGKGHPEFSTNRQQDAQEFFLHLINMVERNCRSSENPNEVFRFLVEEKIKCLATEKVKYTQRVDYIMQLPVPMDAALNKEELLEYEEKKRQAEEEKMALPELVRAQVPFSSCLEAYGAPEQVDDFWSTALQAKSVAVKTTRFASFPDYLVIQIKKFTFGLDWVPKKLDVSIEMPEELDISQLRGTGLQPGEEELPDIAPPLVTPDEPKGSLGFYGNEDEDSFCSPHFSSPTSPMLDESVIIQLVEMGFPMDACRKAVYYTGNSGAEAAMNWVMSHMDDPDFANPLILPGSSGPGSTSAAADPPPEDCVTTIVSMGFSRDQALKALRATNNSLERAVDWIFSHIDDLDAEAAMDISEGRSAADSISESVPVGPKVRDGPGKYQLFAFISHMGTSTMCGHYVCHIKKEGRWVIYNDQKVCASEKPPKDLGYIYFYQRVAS
Procedure, shortened: as §1

USP54 = USP54 (UniProt Q70EL1)
Sequence of USP54 (Q70EL1 whole entry): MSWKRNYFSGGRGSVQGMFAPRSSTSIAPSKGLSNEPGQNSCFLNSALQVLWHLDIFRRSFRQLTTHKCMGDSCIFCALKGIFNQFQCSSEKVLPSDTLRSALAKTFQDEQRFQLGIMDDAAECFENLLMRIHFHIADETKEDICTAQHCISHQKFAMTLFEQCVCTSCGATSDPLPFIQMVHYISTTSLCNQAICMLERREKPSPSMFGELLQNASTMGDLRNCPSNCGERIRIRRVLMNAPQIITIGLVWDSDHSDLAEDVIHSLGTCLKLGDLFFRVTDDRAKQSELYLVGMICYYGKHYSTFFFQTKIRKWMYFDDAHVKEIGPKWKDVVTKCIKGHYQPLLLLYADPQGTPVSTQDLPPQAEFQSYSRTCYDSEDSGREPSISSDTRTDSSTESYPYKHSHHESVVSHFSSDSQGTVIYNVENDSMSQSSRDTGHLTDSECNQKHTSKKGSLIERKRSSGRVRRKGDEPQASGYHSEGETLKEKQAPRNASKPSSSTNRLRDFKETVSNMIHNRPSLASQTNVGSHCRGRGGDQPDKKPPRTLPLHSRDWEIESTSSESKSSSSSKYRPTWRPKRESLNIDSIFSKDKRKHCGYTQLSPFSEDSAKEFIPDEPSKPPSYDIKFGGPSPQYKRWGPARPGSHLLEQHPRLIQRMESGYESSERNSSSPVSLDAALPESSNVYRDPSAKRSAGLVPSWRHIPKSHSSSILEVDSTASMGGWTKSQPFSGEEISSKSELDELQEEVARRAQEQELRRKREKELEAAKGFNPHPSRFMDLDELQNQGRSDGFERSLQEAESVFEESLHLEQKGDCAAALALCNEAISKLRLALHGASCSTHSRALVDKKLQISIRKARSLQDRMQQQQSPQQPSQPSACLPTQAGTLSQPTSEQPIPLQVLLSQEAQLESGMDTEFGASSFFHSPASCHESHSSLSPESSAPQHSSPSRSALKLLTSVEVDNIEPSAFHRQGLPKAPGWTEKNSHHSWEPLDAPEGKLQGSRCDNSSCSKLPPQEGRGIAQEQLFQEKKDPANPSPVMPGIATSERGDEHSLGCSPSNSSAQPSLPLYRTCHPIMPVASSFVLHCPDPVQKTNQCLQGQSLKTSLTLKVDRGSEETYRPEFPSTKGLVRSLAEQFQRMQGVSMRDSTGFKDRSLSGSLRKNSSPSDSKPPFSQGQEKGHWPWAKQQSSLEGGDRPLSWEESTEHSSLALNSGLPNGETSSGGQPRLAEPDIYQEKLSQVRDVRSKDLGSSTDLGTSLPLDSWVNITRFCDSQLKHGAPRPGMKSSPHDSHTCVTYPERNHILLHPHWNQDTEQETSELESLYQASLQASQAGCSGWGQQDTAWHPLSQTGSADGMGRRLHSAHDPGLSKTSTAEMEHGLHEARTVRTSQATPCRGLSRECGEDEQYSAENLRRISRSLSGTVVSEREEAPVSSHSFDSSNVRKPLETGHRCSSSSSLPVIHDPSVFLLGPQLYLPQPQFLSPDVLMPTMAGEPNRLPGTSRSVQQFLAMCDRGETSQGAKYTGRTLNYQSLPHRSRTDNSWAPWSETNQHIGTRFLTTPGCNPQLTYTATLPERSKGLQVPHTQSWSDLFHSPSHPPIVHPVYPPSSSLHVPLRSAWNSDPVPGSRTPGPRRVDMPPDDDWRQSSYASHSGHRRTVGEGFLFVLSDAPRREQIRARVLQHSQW
Procedure, shortened: as §1

USP7 = USP7 (UniProt Q93009)
Sequence of USP7 (Q93009 whole entry, looked up): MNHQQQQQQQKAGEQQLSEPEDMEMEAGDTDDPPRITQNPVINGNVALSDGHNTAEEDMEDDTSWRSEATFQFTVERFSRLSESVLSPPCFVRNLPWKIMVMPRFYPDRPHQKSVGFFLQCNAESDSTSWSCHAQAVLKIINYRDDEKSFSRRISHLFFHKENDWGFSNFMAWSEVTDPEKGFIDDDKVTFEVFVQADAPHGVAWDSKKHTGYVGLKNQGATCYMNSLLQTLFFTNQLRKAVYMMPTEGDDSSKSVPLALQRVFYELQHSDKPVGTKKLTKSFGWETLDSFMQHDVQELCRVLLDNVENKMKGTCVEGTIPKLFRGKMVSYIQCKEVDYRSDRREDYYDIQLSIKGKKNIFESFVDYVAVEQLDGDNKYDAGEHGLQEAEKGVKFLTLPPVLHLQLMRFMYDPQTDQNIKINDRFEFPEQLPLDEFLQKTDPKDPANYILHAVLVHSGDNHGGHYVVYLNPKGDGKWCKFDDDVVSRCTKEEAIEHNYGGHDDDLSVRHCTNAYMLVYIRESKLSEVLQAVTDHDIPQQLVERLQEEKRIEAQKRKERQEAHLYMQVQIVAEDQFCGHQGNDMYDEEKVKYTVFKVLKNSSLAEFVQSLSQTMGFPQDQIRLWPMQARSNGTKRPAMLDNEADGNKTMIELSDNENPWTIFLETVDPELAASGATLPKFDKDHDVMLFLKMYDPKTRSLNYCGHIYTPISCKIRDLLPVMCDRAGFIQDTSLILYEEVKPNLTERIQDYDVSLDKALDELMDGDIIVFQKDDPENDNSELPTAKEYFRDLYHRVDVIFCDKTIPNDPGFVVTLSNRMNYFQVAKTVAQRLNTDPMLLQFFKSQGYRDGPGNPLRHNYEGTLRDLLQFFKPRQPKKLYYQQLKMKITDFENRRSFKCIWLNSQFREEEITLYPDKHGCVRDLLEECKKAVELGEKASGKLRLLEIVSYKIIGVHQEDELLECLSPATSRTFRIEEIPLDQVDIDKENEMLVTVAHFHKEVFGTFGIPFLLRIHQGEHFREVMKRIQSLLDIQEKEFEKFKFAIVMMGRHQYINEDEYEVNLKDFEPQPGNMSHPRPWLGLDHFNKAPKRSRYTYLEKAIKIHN
Procedure, shortened: as §1

USP8 = molecular target: T5, USP8 (UniProt P40818)
T5 sequence (whole entry): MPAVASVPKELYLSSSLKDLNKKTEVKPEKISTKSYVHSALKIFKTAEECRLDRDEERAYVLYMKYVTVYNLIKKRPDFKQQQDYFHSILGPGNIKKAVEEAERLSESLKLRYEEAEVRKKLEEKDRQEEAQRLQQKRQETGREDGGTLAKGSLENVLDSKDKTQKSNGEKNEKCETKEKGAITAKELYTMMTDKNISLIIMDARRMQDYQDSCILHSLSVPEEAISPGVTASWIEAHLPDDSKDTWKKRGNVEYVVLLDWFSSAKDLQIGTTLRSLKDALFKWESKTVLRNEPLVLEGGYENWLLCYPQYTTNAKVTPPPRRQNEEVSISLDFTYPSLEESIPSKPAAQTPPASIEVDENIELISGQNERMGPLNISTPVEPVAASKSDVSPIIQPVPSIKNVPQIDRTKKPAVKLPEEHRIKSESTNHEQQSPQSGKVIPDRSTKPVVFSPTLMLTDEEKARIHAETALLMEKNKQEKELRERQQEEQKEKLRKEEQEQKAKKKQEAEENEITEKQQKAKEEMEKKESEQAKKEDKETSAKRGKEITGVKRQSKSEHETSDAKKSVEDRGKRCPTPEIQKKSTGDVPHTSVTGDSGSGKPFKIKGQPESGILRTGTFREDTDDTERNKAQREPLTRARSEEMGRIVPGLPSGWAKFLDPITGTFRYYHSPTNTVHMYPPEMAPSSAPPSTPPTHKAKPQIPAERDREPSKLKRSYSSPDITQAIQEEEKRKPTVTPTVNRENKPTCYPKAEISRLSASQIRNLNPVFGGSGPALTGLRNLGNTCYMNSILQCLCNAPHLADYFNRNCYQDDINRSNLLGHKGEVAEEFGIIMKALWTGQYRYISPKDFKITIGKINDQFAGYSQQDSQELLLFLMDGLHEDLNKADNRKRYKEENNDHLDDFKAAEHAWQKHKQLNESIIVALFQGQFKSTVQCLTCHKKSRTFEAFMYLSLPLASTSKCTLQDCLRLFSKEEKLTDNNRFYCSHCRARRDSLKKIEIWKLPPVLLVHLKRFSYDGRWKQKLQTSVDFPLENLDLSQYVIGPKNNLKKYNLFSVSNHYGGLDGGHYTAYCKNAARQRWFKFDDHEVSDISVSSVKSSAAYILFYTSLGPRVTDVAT
Procedure, shortened: as §1

Measured: log2 ratio of Biotin-Ahx-Ub-VS probe labelling

CNC(=O)C1CCN(C(=O)CCl)CC1
inactive: USP42 0.308 | USP46 0.0795 | USP47 0.356 | USP48 -0.0361 | USP5 -0.203 | USP54 0.32 | USP7 -0.171 | USP8 -0.00406
